Values joined by “and” are separate entries in the source; they are usually repeats but may differ in a detail not shown here. Equal values may be shown once. Results filed as inconclusive are left out. Where a call stands in place of a potency, no number is given. Active and inactive are the calls of the source. Calls follow the shape of the dose curve; as a rule, active = well fitted cell-killing curve with a large enough effect in the repeat runs; inconclusive = weak or mixed curves, or effect the other way; inactive = no such curve, though single readings can be large or run the other way.
Potency is read from the fitted curve at half-maximal effect.

This experiment is described as follows: qHTS assay for identifying genotoxic compounds that show differential cytotoxicity against isogenic chicken DT40 cell lines with known DNA damage response pathways - wild type cell line (AID 743012). Also: nearly all actives have a fitted effect of over 60% in size. Conditions: DT40 wild type chicken cells viability, CellTiter-Glo, 40 h; series mostly up to 68.4 µM. From the text: U.S. Tox21 Program National Center for Advancing Translational Sciences [NCATS] NIH Chemical Genomics Center [NCGC] U.S. Environmental Protection Agency [EPA] National Institutes of Environmental Health Sciences [NIEHS] National Toxicology Program [NTP] U.S. Food and Drug Administration [FDA] Tox21 Assay Overview: DNA repair pathways play a critical role in cellular homeostasis by repairing DNA damage induced by endogenous processes and xenobiotics. Isogenic chicken DT40 cell lines deficient in different DNA repair pathways can be used to identify genotoxic compounds and aid in characterizing the nature of the DNA damage induced. Two DNA repair-deficient cell lines with disrupted genes, Rad54/Ku70 or Rev3, were used to screen the Tox21 10K compound library. Possible genotoxicity was based on the presence of a significant increase in cytotoxicity in one or more of the DNA repair-deficient cell lines compared to that observed in the parental DNA repair-proficient cell line. CellTiter Glo viability assay (Promega, Madison, WI) was used to measure cell viability in these cells after compound treatment. This assay includes the data from the wild type cell line.
Tox21 Assay Protocol Summary: 300 DT40 wild type cells in 5 uL/well were dispensed into white, solid-bottom 1536-well plates using a Multidrop Combi (ThermoFisher Scientific, Waltham, MA) dispenser. After the assay plates were incubated at 37 C/5% CO2 for approximately 0.5 hour, 23 nL of compounds dissolved in DMSO, positive controls or DMSO only was transferred into the assay plate by a pintool work station (Kalypsys, San Diego, CA). The assay plates were incubated at 37 C/5% CO2 for 40 hours. After 5 uL per well of CellTiter-Glo reagent was added into each well of the assay plates, the plates were incubated for 30 min at room temperature and the luminescence intensity of the plates was measured using a ViewLux (PerkinElmer, Shelton, CT) plate reader.
A general note: Quantitative high-throughput screening tests each substance at several concentrations.
`C[N+](C)(C)CCOC(N)=O`: the Potency result was “inactive”.

Turning to `CCNC(=O)N1CCN(CCCC(c2ccc(F)cc2)c2ccc(F)cc2)CC1`, the Potency is 5.31 µM (active). As for `CC(=O)Oc1ccc2c(c1)CC[C@@H]1[C@@H]2CC[C@]2(C)[C@@H](O)CC[C@@H]12`, the Potency is 29.8 µM (active). Regarding `COC(=O)CC(=O)C(C)(C)C`, the Potency entry is “inactive”. The same measure for `Cc1ccnc2ccccc12`: “inactive”; for `CC(=O)CC(c1ccc([N+](=O)[O-])cc1)c1c(O)c2ccccc2oc1=O` (stereo not given): “inactive”.

For `Cc1oncc1C(=O)Nc1ccc(C(F)(F)F)cc1`, the Potency was 7.7 µM (active).

Take `CC(C)(C)C(=O)C(Oc1ccc(Cl)cc1)n1ccnc1` (stereo not given): the Potency was 13.3 µM (active). As for `CC(C)CCCCCCOC(=O)CCCCC(=O)OCCCCCCC(C)C`, the Potency result was “inactive”. For `CCOC(=N)CC(=O)OCC`, the Potency entry is “inactive”.

For `O=C1NCCN1`, the Potency entry is “inactive”.

Take `CNCCCC1c2ccccc2C=Cc2ccccc21`: the Potency was 4.52 µM (active).

As for `CC1CC(=O)NN=C1c1ccc(NCC(C)(C)NCC(O)COc2cc(Cl)ccc2C#N)cc1` (stereo not given), the Potency is 0.668 µM (active). Regarding `CC(C)C(OC(=O)c1ccccc1)C(C)(C)COC(=O)c1ccccc1` (stereo not given), the Potency is 21.7 µM (active). As for `COc1ccccc1N=Nc1c(S(=O)(=O)O)cc2cc(S(=O)(=O)O)cc(NC(C)=O)c2c1O`, the figure is 28.8 µM (active); as for `Oc1cc(O)c(Cl)cc1Cl`, “inactive”. As for `CC(C)=CC=O`, the entry is “inactive”; as for `OC(CCCN1CCCCC1)(c1ccccc1)c1ccccc1`, 13.3 µM (active); as for `Cc1occc1C(=O)Nc1ccc(C(=O)N2CCC(F)(F)/C(=C\C(=O)N3CCC(N4CCCCC4)CC3)c3ccccc32)cc1`, “inactive”. As to `CC#N`, the Potency entry was “inactive”. As for `Cc1cc(S(=O)(=O)O)ccc1N=Nc1c(O)ccc2ccccc12`, the Potency entry was “inactive”. Turning to `CCOC(=O)OCC`, the Potency result is “inactive”. Consider `O=C(CCCCCCCCC#CI)Oc1ccccc1`, for which the Potency entry is “inactive”. As to `CC(C)(C)C(=O)O`, the Potency entry is “inactive”. Turning to `CCCC(=O)O[C@]1(C(=O)COC(=O)CC)CC[C@H]2[C@@H]3CCC4=CC(=O)CC[C@]4(C)[C@H]3[C@@H](O)C[C@@]21C`, the Potency result was “inactive”.

As for `CCc1nn(CCCN2CCN(c3cccc(Cl)c3)CC2)c(=O)n1CCOc1ccccc1`, the Potency was 4.22 µM (active) and 11.9 µM (active). With `CN(C)C(=O)Nc1ccc(Oc2ccc(Cl)cc2)cc1`, the Potency is 21.7 µM (active). On to `CC1=CC(O)CC(C)(C)C1` (stereo not given), for which the Potency result was “inactive”.

Take `OCC1CC=CCC1` (stereo not given): the Potency entry was “inactive”. `O=C(/C=C/c1ccccc1)OCCCc1ccccc1`: the Potency result is “inactive”. In the case of `CCCCCCOC(=O)CCCCCCCC(=O)OCCCCCC`, the Potency entry was “inactive”. On to `CCCCC(=O)O[C@]1(C(=O)CO)[C@@H](C)C[C@H]2[C@@H]3CCC4=CC(=O)C=C[C@]4(C)[C@@]3(F)[C@@H](O)C[C@@]21C`, for which the Potency is 43.3 µM (active). Turning to `Brc1cc(-c2ccc(Br)c(Br)c2Br)cc(Br)c1Br`, the Potency result was “inactive”. With `c1ccc(COCc2ccccc2)cc1`, the Potency entry is “inactive”. The same measure for `O=c1[nH]c2ccc(S(=O)CCN3CCC(Cc4ccc(F)cc4)CC3)cc2o1` (stereo not given): 13.7 µM (active). Regarding `O=[N+]([O-])c1cccc(S(=O)(=O)NCCNS(=O)(=O)c2cccc([N+](=O)[O-])c2)c1`, the Potency result was “inactive”.

Consider `CC(=O)[C@H]1CC[C@H]2[C@@H]3C[C@H](C)C4=CC(=O)CC[C@]4(C)[C@H]3[C@@H](O)C[C@]12C`, for which the Potency is 9.02 µM (active). Regarding `O=C(Nc1ccc([N+](=O)[O-])cc1)Nc1ccc([N+](=O)[O-])cc1`, the Potency was 10.6 µM (active). The same measure for `CN(C)CCOC1=Cc2ccccc2Sc2ccc(Cl)cc21`: 5.31 µM (active); for `COc1ccc(C(=O)c2cccc(O)c2)c(OC)c1`: “inactive”.
